Laboratory results reported in PubChem BioAssay AID623994 (NMMLSC, 2012).
Measured potencies and affinities stand elsewhere. Activity calls are given as the source filed them.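 How the source made its calls: active means compounds whose fitted concentration for half the maximal dye retention is below 100 µM; inactive means the rest.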

molecular target: Multidrug resistance protein CDR2 (Candida albicans (strain SC5314 / ATCC MYA-2876)) (UniProt P78595); test: CaCDR2 efflux pump inhibitors in yeast, dose response, S. cerevisiae AD1-8u, singleplex, Cherry Pick2 set (AID 623994); conditions: S. cerevisiae AD1-8u expressing CaCDR2, Nile Red efflux; series mostly up to 100 µM
Sequence (P78595 whole entry, looked up): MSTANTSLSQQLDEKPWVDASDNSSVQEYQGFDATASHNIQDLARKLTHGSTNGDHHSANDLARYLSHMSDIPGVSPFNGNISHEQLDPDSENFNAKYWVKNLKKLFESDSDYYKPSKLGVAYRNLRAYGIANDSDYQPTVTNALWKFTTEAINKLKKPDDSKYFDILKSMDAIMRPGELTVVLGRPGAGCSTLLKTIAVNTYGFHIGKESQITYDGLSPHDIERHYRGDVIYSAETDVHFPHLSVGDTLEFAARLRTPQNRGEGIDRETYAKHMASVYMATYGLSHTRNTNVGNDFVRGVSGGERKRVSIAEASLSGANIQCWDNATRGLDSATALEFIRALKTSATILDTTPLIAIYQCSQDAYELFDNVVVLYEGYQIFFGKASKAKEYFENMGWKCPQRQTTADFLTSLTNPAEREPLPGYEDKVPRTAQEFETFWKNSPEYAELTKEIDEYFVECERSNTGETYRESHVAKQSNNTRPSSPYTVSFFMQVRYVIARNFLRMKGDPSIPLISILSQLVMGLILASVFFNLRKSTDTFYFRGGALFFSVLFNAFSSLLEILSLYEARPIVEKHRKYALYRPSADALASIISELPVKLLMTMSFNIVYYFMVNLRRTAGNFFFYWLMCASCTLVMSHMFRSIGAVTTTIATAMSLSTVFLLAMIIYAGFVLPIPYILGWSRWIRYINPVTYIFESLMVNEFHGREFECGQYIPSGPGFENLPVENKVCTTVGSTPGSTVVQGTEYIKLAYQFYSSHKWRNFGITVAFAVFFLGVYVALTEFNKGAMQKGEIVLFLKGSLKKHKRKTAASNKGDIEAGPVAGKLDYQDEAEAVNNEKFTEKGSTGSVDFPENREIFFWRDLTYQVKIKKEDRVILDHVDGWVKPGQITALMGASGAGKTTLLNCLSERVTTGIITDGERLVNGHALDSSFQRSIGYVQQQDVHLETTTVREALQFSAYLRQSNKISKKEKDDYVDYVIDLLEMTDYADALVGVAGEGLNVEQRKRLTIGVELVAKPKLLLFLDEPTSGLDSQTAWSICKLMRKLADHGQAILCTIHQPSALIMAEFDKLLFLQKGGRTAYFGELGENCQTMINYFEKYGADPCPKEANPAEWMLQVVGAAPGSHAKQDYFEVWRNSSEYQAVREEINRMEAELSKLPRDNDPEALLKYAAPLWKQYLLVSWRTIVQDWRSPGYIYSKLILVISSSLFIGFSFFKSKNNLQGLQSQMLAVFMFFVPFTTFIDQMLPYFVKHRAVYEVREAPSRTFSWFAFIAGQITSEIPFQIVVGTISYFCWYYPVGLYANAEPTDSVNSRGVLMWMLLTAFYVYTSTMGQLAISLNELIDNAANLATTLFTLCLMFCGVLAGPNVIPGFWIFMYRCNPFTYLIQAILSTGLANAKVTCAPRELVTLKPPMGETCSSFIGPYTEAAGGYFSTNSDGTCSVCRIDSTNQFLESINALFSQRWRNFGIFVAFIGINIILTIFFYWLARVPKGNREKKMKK

outcome, inactive:
NS(=O)(=O)c1ccc(N2N=C(c3ccccc3)CC2c2ccccc2)cc1 (stereo not given)
NS(=O)(=O)c1ccc(N2N=C(c3ccccc3)CC2c2ccc(F)cc2)cc1 (stereo not given)
O=C1C(Cc2ccccc2)Nc2ncnc(N3CCN(c4ccccc4)CC3)c2N1Cc1ccccc1 (stereo not given)
CC(C)C(=O)N1CCC2(CC1)Oc1ccc(F)cc1C(=O)C21CC(c2ccccc2)=NO1 (stereo not given)
CCN(CC)CCC(c1ccc(N(C)C)cc1)c1c(OC)cc(OC)c2ccc(=O)oc12 (stereo not given)
OCCN1CCN(CC/C=C2/c3ccccc3Sc3ccc(C(F)(F)F)cc32)CC1
O=C(c1ccc2c(c1)OCO2)N1CCC2(CC1)Oc1ccc(F)cc1C(=O)C21CC(c2ccccc2)=NO1 (stereo not given)
CCCCCCCCCC[N+](C)(C)CC/C=C1/c2ccccc2Sc2ccc(Cl)cc21
CCC(Cc1ccccc1)OC(=O)c1ccccc1C(=O)O (stereo not given)
O=C(C1CCCN(c2ncnc3c2nc2n3CCCCC2)C1)N1CCN(c2cccc(Cl)c2)CC1 (stereo not given)
COc1ccc2c(c1)OC[C@H]1[C@H]2N2C(=O)c3ccc(C)cc3NC(=O)[C@@]2(C)[C@H]1c1ccccc1
O=C(c1ccoc1)N1CCC2(CC1)Oc1ccc(F)cc1C(=O)C21CC(c2ccccc2)=NO1 (stereo not given)
O=C(NC1CCCc2c1cnn2-c1ccccc1F)c1ccccn1 (stereo not given)
COc1ccc(CN2C(=O)C(C)Nc3ncnc(N4CCN(c5ccccc5)CC4)c32)cc1 (stereo not given)
O=C(CSc1nnc(Cc2cccs2)n1Cc1ccco1)Nc1cccc(Cl)c1
NS(=O)(=O)c1ccc(N2N=C(c3ccccc3)CC2c2cccc(Br)c2)cc1 (stereo not given)
COc1ccccc1C(=O)OCCc1ccccc1
O=C(Nc1ccccc1)C1=C[C@@H](c2ccc(Br)cc2)C[C@@H](OCCCCO)O1
Nc1ccc(C(=O)OCCc2ccccc2)cc1
N#CC(C(=O)NCc1ccccc1)c1nc2ccccc2nc1N1CCCC1 (stereo not given)
CC(C)C(=O)N1CCC2(CC1)Oc1ccc(F)cc1C(=O)C21CC(c2ccc(Cl)cc2)=NO1 (stereo not given)
Cc1ccc(CN2C(=O)C(CC(C)C)Nc3ncnc(N4CCN(c5ccccc5)CC4)c32)cc1 (stereo not given)
O=C(C[n+]1cc(-c2ccccc2)n2c1CCC2)N1c2ccccc2Sc2ccccc21
Cc1ccc(C)c(N2CCN(C(=O)C3CCCN(c4ncnc5c4nc4n5CCCCC4)C3)CC2)c1 (stereo not given)
CCO[C@@H]1OC(C(=O)Nc2ccccc2)=C[C@H](c2ccccc2)[C@H]1CCCO
Cc1cc(C)c2sc(N(CCCN(C)C)C(=O)c3ccc(Br)s3)nc2c1
CC(C)C(=O)N1CCN(c2ccccc2NC(=O)c2ccc3c(c2)OCCO3)CC1
CCCCN1Cc2cc(C(=O)c3cc(F)ccc3O)cnc2NC1=O
CCCCCc1cc(=O)oc2c(C(CCN3CCCC(C)C3)c3ccc(N(C)C)cc3)c(OC)cc(OC)c12 (stereo not given)
COc1ncccc1C(=O)NC1CCCc2c1cnn2-c1cc(C)cc(C)c1 (stereo not given)
